SMILES strings stand for the structures. Out of some 30,000 compounds screened, about 190 (0.63%) were called active. The full list was thinned out, with actives kept by preference. A number with no mark means an inactive call. Cut-off read from the data, not from the text of the source: active = viability loss activity score above about 50%; inconclusive = no clear call, values can overlap the other calls; inactive = below about 35%.

The text below walks through data of PubChem BioAssay AID2275 (Broad Institute, 2010).

The nature of the assay: BJeLR cell viability loss, primary screen, luminescence, CellTiterGlo ATP (AID 2275).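 Note: higher score means fewer live cells and less ATP luminescence.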 Particulars: BJeLR fibroblasts viability, 48 h, active compounds read high, concentration not given here; HRASV12, hTERT and SV40 LT/ST transformed unless noted. (Cellular ATP, detected with luciferase, serves as a proxy for viable cell number.)
For `c1ccc2c(c1)[I+]c1ccccc1-2`, the viability loss activity score is 73.2% (active).
Next, `CCCCCCCCCCCCCC(=O)O[C@@H]1[C@@H](C)[C@@]2(O)[C@@H](C=C(CO)C[C@]3(O)C(=O)C(C)=C[C@@H]23)[C@@H]2C(C)(C)[C@]12OC(C)=O`: 4.17%; `Fc1cccc(NC2=NCCS2)c1`: 7.57%.
Consider `CNC(=O)N(C)c1nnc(C(C)(C)C)s1`, for which the viability loss activity score is -2.35% [setting not given].
Next, `CC1N=C(c2ccccc2)c2ccccc2N(CCCOc2ccc(F)cc2)C1=O` (stereo not given): -3.72%; `CCOC(=O)[C@@H]1[C@@H]2NC(=O)N[C@@]1(C)Oc1ccccc12`: -1.85% [setting not given]; `CN[C@@H]1C[C@H]2O[C@@](C)([C@@H]1OC)n1c3ccccc3c3c4c(c5c6ccccc6n2c5c31)C(=O)NC4`: 127% (active).
Next, `CC(C)c1ccc2c(c1O)CC[C@H]1C3=C(CC[C@]21C)C(=O)OC3`: 4.52%; `COC1=C[C@@H]2[C@@H]3Cc4ccc(OC)c(O)c4[C@]2(CCN3C)CC1=O`: 1.23% [setting not given]; `Cc1ccc(CSc2nnc(OC(=O)N(C)C)n2-c2cccc(Cl)c2)cc1`: 5.26%.
With `CCN(CC)C(=O)c1ccc(N(Cc2ccccc2Cl)S(C)(=O)=O)cc1`, the viability loss activity score is 5.52%.
To `CC(=O)Nc1nc(C)c(Oc2ccccc2)c(OC(=O)N(C)C)n1` belongs -1.11%.
To `C[C@H]1O[C@@H](O[C@H]2CC[C@]3(CO)C4CC[C@]5(C)[C@@H](C6=CC(=O)OC6)CC[C@]5(O)[C@@H]4CC[C@H]3C2)[C@H](O)[C@H](O)[C@@H]1O[C@@H]1O[C@H](CO)[C@@H](O)[C@H](O)[C@H]1O` (stereo not given in full) belongs 109% (active); to `CC(C)[C@@]1(NC(=O)[C@@H]2CC3c4cccc5[nH]cc(c45)C[C@H]3N(C)C2)O[C@@]2(O)[C@@H]3CCCN3C(=O)[C@H](Cc3ccccc3)N2C1=O` (stereo not given in full), -5.08%; to `CN1CC=C(c2noc(CCC(=O)Nc3ccc(F)cc3F)n2)CC1`, 2.02%.
To `CC(C)(c1ccccc1)c1ccc(O)cc1` belongs 0.81%.
Take `Fc1ccc(CNC2=NCCS2)cc1`: the viability loss activity score was 2.3%.
To `C[C@H]1CCC/C=C/C2C[C@H](O)C[C@H]2[C@H](O)/C=C\C(=O)O1` (stereo not given in full) belongs 74.4% (active); to `O=C(O)C1C2CCC(O2)C1C(=O)N1CCN(C/C=C/c2ccccc2)CC1` (stereo not given), 8.76%; to `CN1C2C=C(N(C(=O)c3ccc(Cl)cc3)c3ccccc3)CC1CC2` (stereo not given), 0.717%.
